From PubChem BioAssay (Tox21)
Results filed as inconclusive are left out. Where a call stands in place of a potency, no number is given. Unmarked numbers belong to inactive results. Activity calls are given as the source filed them. Calls follow the shape of the full dose curve.

assay: qHTS assay to identify small molecule agonists of H2AX - cell viability counter screen (AID 1224847); details: CHO-K1 viability, CellTiter-Glo luminescence, 3 h; series mostly up to 154 µM; also: top concentration of the series differs between compounds; nearly all actives have a fitted effect of over 30% in size
Description: National Center for Advancing Translational Sciences [NCATS]
NIH Chemical Genomics Center [NCGC]
U.S. Environmental Protection Agency [EPA]
National Institutes of Environmental Health Sciences [NIEHS]
National Toxicology Program [NTP]
U.S. Food and Drug Administration [FDA]
HTRF phospho-H2AX (Ser139) assay (Cisbio Bioassays, US) enables the quantitative detection of the histone variant H2AX when phosphorylated on serine 139. When double-stranded DNA breaks, either by ionizing radiation or endogenous physiological processes, H2AX becomes phosphorylated at Ser139. This phospho-Ser139 serves as a sensitive biomarker for the detection of such breaks, localizing the site of DNA repair. So, HTRF phospho-H2AX Ser139 is a pertinent assay to study genome stability, the cell cycle, DNA repair, and it serves as a biomarker for cancer, and to understand aging. Wild type CHO-K1 cells were used to identify the inducers of Phospho-H2AX Ser 139 from the Tox21 compound collections. Also cytotoxicity of the Tox21 10K compound library against the CHO-K1 cell line was tested by measuring the cell viability using CellTiter-Glo assay (Promega, Madison, WI).
Tox21 Assay Protocol Summary:
The CHO-K1 cells suspended in culture medium containing 10% FBS were dispensed at 1000 cells/ 3 ul/well in 1536-well white wall/solid bottom plates (Greiner Bio-One North America, NC) using a Multidrop Combi (Thermo Fisher Scientific Inc., Waltham, MA). After the assay plates were incubated at 37C overnight, 23 nl of compounds at 15 concentrations (from 5-48 columns) or positive control (from 1 to 4 columns) were transferred to the assay plates using a Pintool station (Wako, San Diego, CA) into each well resulting in a final DMSO concentration of 0.76%. After 3hr incubation at 37C, 3 uL/well CellTiter-Glo luminescent cell viability reagent (Promega Corporation, Madison, WI) was added using a Flying Reagent Dispenser (FRD) (Aurora Discovery, CA). After incubation at room temperature for 30 min, the luminescence intensity was read using a ViewLux plate reader (PerkinElmer, Waltham, MA).

Row | SMILES | Potency | activity change, negative = cytotoxicity
1 | Cc1ccc(C(C)C)cc1O | inactive | 
2 | OCCN(CCO)c1ccccc1 | inactive | 
3 | OCC(CBr)(CBr)CBr | inactive | 
4 | C=CCCC=C | inactive | 
5 | CCCCNCCCC | inactive | 
6 | NS(=O)(=O)c1cc(-c2nn[nH]n2)c(NCc2cccs2)cc1Cl | inactive | 
7 | OCc1c2ccccc2cc2ccccc12 | inactive | 
8 | CC1=C2[C@H](/C=C(\C)C(=O)O)CC[C@@H](C)[C@H]2CC1 | inactive | 
9 | COc1cc(C)ccc1C(C)C | inactive | 
10 | O=C(O)C(=O)Cc1c[nH]c2ccccc12 | inactive | 
11 | CCCN(CCC)C(=O)C(CCC(=O)O)NC(=O)c1ccccc1 (stereo not given) | inactive | 
12 | CC1CN(c2ccccc2)NC1=O (stereo not given) | inactive | 
13 | CC/C=C\CCOC(=O)C(C)C | inactive | 
14 | Cc1ccc([N+](=O)[O-])cc1Cl | inactive | 
15 | CCCCCCCCc1ccc(S(=O)(=O)O)cc1 | inactive | 
16 | CN(C)CCOc1ccccc1Cc1ccccc1 | inactive | 
17 | CC(C)Nc1nc(N)nc(Cl)n1 | inactive | 
18 | Oc1ccccc1F | inactive | 
19 | O=c1[nH]c(=O)n([C@H]2C[C@H](O)[C@@H](CO)O2)cc1C(F)(F)F | inactive | 
20 | CCCCC(=O)O[C@]1(C(=O)CO)[C@H](C)C[C@H]2[C@@H]3CCC4=CC(=O)C=C[C@]4(C)[C@@]3(F)[C@@H](O)C[C@@]21C | inactive | 

Row | SMILES | Potency | activity change, negative = cytotoxicity
21 | CC(C)(C)c1cccc(O)c1 | inactive | 
22 | CCN(CC)CCNC(=O)COc1ccc(Cl)cc1 | inactive | 
23 | C=CCCCCCCCCO | inactive | 
24 | CCOC(=O)c1ccccc1O | inactive | 
25 | CCN(CC)C(=O)N(CC)CC | inactive | 
26 | CCOC(=O)C1CC(=O)C(=C(O)C2CC2)C(=O)C1 (stereo not given) | inactive | 
27 | COc1cc(Cl)ccc1Cl | inactive | 
28 | Cc1cc(S(=O)(=O)O)c(N)cc1Cl | inactive | 
29 | CCc1cc(Cl)c(OC)c(C(=O)NC[C@@H]2CCCN2CC)c1O | inactive | 
30 | CC(C)S | inactive | 
31 | O=C1CCCCC1C1CCCCC1 (stereo not given) | inactive | 
32 | CCCCC(CC)COC(=O)COc1cc(Cl)c(Cl)cc1Cl (stereo not given) | inactive | 
33 | O=C(O)CN(CCN(CC(=O)O)CC(=O)O)CCN(CC(=O)O)CC(=O)O |  | 0.16% [at 31.6 µM]
34 | C=C(C)C(=O)OCCOP(=O)(O)O | inactive | 
35 | CC(C)C1=CC2=CC[C@@H]3[C@](C)(CCC[C@@]3(C)C(=O)O)[C@H]2CC1 | inactive | 
36 | COc1ccc(Nc2ccc(OC)cc2)cc1 | inactive | 
37 | CC1=C(O)C(=O)OC1C (stereo not given) | inactive | 
38 | O=C(C(Cl)Cl)N1CCOC12CCCCC2 | inactive | 
39 | COc1ccccc1N1CCN(CCCNc2cc(=O)n(C)c(=O)n2C)CC1 | inactive | 
40 | Cc1c[nH]c(=S)[nH]c1=O | inactive | 
